The results in this text go back to PubChem BioAssay (NCI).

Test systems include SR leukemia; RPMI-8226 leukemia; OVCAR-8 ovarian; OVCAR-5 ovarian; OVCAR-4 ovarian; IGROV1 ovarian; OVCAR-3 ovarian; HS 578T breast; NCI/ADR-RES ovarian; T-47D breast; BT-549 breast; MDA-MB-435 melanoma; SW-620 colon; MCF7 breast; HCT-116 colon; HCC-2998 colon; KM12 colon; SK-OV-3 ovarian.
Common to all, as to assay: NCI-60 one-dose screen, 48 h (100 = growth as untreated, 0 = no growth, -100 = all killed)
Conditions in all cases: 10 µM unless noted

This is part of a sample that, as a whole, favours compounds with a hit. Of some 83,000 tested, about 20% had one in any assay.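 Plates (96-well) were seeded with cells, treated with compound at one concentration, and incubated for 48 hours before percent growth was determined.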 A number with no mark means an inactive call. Calls of active or inactive are those of the source. The calls were made as follows: active = growth percent below 10; inactive = the rest.

As for `O=C(CCCN1CCOCC1)Nc1ccc(Cn2nnc3c2C(=O)c2nnn(Cc4ccc(NC(=O)CCCN5CCOCC5)cc4)c2C3=O)cc1`, the growth in the experiment on SR leukemia is 10.6%; with RPMI-8226 leukemia, 37.5%; with OVCAR-8 ovarian, 38.5%; with OVCAR-5 ovarian, 121%; in the experiment with OVCAR-4 ovarian it was -65.7% (active); with IGROV1 ovarian it was 3.22% (active). The growth in the experiment on OVCAR-3 ovarian was -1.11% (active); in the experiment with HS 578T breast, 101%; with NCI/ADR-RES ovarian, 102%; in the experiment on T-47D breast, -16.5% (active); in the experiment on BT-549 breast, 42.6%; in the experiment on MDA-MB-435 melanoma it was -78.9% (active). Also, the growth in the experiment with SW-620 colon was 30.2%; in the experiment with MCF7 breast it was -58.6% (active); with HCT-116 colon, 0.281% (active); with HCC-2998 colon, 13.1%; with KM12 colon, 65.3%.

As for `O=C(O)c1cn(C2CC2)c2cc(N3CCN(Cc4nc5c(cnn5-c5ccc([N+](=O)[O-])cc5)c(=O)[nH]4)CC3)c(F)cc2c1=O`, the growth in the experiment with SR leukemia is 97.5%; in the experiment with RPMI-8226 leukemia it was 98%; in the experiment on OVCAR-8 ovarian it was 99.9%; in the experiment on OVCAR-5 ovarian, 103%; in the experiment with OVCAR-4 ovarian, 91.9%; with IGROV1 ovarian it was 94.2%. The growth is 112% in the experiment on OVCAR-3 ovarian; 105% in the experiment on HS 578T breast; 106% in the experiment with NCI/ADR-RES ovarian; 104% in the experiment on T-47D breast; 100% in the experiment with MDA-MB-435 melanoma; 105% with SW-620 colon. The growth in the experiment on MCF7 breast was 91.5%; in the experiment with HCT-116 colon, 99.8%; in the experiment on HCC-2998 colon, 112%; in the experiment on KM12 colon, 107%.

In the case of `O=C(Nc1ccc(F)cc1)Nc1ccc(CCO)cc1`, the growth with SR leukemia is 103%; in the experiment on RPMI-8226 leukemia it was 108%; in the experiment with OVCAR-8 ovarian it was 104%; in the experiment on OVCAR-5 ovarian it was 114%; with SK-OV-3 ovarian, 113%; in the experiment on IGROV1 ovarian, 99.9%. Also, the growth with OVCAR-3 ovarian was 117%; with HS 578T breast it was 106%; with NCI/ADR-RES ovarian, 108%; in the experiment with T-47D breast, 104%; in the experiment on BT-549 breast, 108%; in the experiment with MDA-MB-435 melanoma it was 97.4%. Moreover, the growth in the experiment on SW-620 colon is 108%; in the experiment on MCF7 breast, 109%; in the experiment with HCT-116 colon, 94.7%; in the experiment on HCC-2998 colon, 108%; in the experiment with KM12 colon it was 108%.

`CCn1cc2c(cc1=O)-c1nc3ccccc3c3ccnc(c13)C2=O`: the growth in the experiment on SR leukemia is 15.1%; in the experiment with RPMI-8226 leukemia, 80.1%; in the experiment with OVCAR-8 ovarian it was 55.2%; in the experiment on OVCAR-5 ovarian, 105%; in the experiment on OVCAR-4 ovarian, 80.7%; in the experiment with IGROV1 ovarian, 70.2%. For the same compound, the growth was 73.8% in the experiment with OVCAR-3 ovarian; 94.4% in the experiment on HS 578T breast; 71.8% in the experiment on NCI/ADR-RES ovarian; 56.8% with T-47D breast; 86.2% in the experiment with BT-549 breast; 63.3% in the experiment with MDA-MB-435 melanoma. In addition, the growth is 45.8% in the experiment with SW-620 colon, 50% in the experiment with HCT-116 colon, 78.8% in the experiment with HCC-2998 colon and 78.7% with KM12 colon.

For the compound `Cc1sc2nc3[nH]/c(=C\c4ccc(Cl)cc4)c(=O)n3c(=O)c2c1C`, the growth with SR leukemia is 86.6%; with RPMI-8226 leukemia, 97.1%; in the experiment on OVCAR-8 ovarian, 103%; in the experiment with OVCAR-5 ovarian it was 81.7%; in the experiment with OVCAR-4 ovarian it was 105%; in the experiment on IGROV1 ovarian, 107%. In addition, the growth is 107% in the experiment with OVCAR-3 ovarian; 111% in the experiment with HS 578T breast; 107% in the experiment with NCI/ADR-RES ovarian; 103% with T-47D breast; 105% with BT-549 breast; 98% with MDA-MB-435 melanoma. For the same compound, the growth in the experiment with SW-620 colon was 102%; in the experiment with MCF7 breast, 100%; in the experiment with HCT-116 colon it was 102%; in the experiment on KM12 colon, 108%.

`CC/C=C\C[C@H](O)C/C=C1/C(=O)C=C[C@@H]1C/C=C\CCCC(N)=O`: the growth is -27% (active) in the experiment on SR leukemia; 6.43% (active) in the experiment with RPMI-8226 leukemia; 11.6% in the experiment with OVCAR-8 ovarian; 29.8% with OVCAR-5 ovarian; 56.4% with OVCAR-4 ovarian; 10.4% with IGROV1 ovarian. The growth is 3.26% (active) in the experiment on OVCAR-3 ovarian; 55.2% in the experiment on HS 578T breast; 10.7% in the experiment with NCI/ADR-RES ovarian; 1.28% (active) in the experiment with T-47D breast; -12.6% (active) with BT-549 breast; 23.5% in the experiment with MDA-MB-435 melanoma. The growth is 5.37% (active) with SW-620 colon; 7.66% (active) in the experiment with MCF7 breast; -69% (active) with HCT-116 colon; -73.6% (active) in the experiment with HCC-2998 colon; -38.7% (active) with KM12 colon.

As to `O=C(Nc1nc(-c2ccccc2)cc(-c2ccc(Cl)cc2)n1)c1ccncc1`, the growth was 108% with SR leukemia; 92.3% with RPMI-8226 leukemia; 100% with OVCAR-8 ovarian; 104% in the experiment with OVCAR-5 ovarian; 90.2% in the experiment with OVCAR-4 ovarian; 95.3% in the experiment on IGROV1 ovarian. Besides, the growth is 98.6% in the experiment on OVCAR-3 ovarian; 100% in the experiment with HS 578T breast; 83% with T-47D breast; 101% with BT-549 breast; 96.8% with MDA-MB-435 melanoma; 90.9% with SW-620 colon. Also, the growth in the experiment on MCF7 breast was 84.6%; with HCT-116 colon, 87.6%; in the experiment on HCC-2998 colon, 102%; in the experiment with KM12 colon it was 100%.

As to `O=C1OC2C(I)C3CC2C1C3c1ccccc1` (configuration not stated), the growth in the experiment on SR leukemia is 86.8%; in the experiment on RPMI-8226 leukemia, 106%; in the experiment with OVCAR-8 ovarian, 112%; in the experiment on OVCAR-5 ovarian, 93%; with SK-OV-3 ovarian, 116%; in the experiment on IGROV1 ovarian it was 111%. Also, the growth in the experiment on OVCAR-3 ovarian is 120%; in the experiment with HS 578T breast, 143%; with NCI/ADR-RES ovarian it was 101%; in the experiment with T-47D breast, 95.2%; in the experiment with BT-549 breast it was 152%; in the experiment on MDA-MB-435 melanoma it was 131%. Further, the growth is 96.1% in the experiment on SW-620 colon; 109% in the experiment on MCF7 breast; 96.8% with HCT-116 colon; 105% in the experiment with HCC-2998 colon; 108% with KM12 colon.
